IMPase Li cell = IMPase inhibition in cells with lithium potentiation; CHO-M1 cells, IP1 TR-FRET (IP-One), carbachol + lithium; Potency, µM (series often up to 59.4 µM), for inactives: at the highest dose activity, negative = IMPase inhibition, usual class: inhibitors; hit rate 0.35% among 210,000;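 note: IP1 builds up when IMPase is blocked and the TR-FRET signal falls; potency is the fitted concentration of half-maximal effect; plate controls were basal vehicle for no effect and high inhibitor control for full effect; nearly all actives have a fitted effect of over 50% in size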
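Test compounds were applied to CHO-M1 cells previously cultured for 16–30 h at 2000 per well. A small lithium amount accompanied them; after 30 min at 37C, IP1 was quantified by TR-FRET.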
HPGD inh = blocks human HPGD enzyme activity; P15428; purified HPGD, NADH fluorescence kinetic, PGE2 substrate; Potency, µM, without a hit: at the top dose activity change, negative = inhibition, most hits filed as inhibitors; hit rate 4.3% among 150,000; AID 894; active = well fitted inhibition curve with a large enough effect, not every such curve was filed as active; inconclusive = small, poorly fitted or top-dose-only effect, or another doubt; inactive = no such curve, though single readings can be large or run the other way; note: potency is the fitted concentration of half-maximal effect
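NADH formation kinetics: reaction with 30 uM PGE2 and 1 mM NAD+ (final), 20 nM enzyme, Tris-HCl pH 8 with Tween 20, after 15 min compound preincubation at room temperature. Fluorescence change, last versus first of five reads.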
IMPase cell inh = cell-permeable inhibitors of inositol monophosphatase (IMPase) | P97697 | CHO-M1 cells, IP1 accumulation, HTRF TR-FRET ratio | inhibition (IP1 accumulation), % at 46.1 µM | 120,000 tested, under 10 active | AID 901; active = well fitted curve in the direction sought with a large enough effect in the signal ratio, not every such curve was filed as active; inconclusive = small, poorly fitted or top-dose-only effect, or a change in a side signal; inactive = no such curve, though single readings can be large or run the other way; the % refers to the signal ratio;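 note: cells stimulated with carbachol in lithium chloride buffer; plate controls were DMSO basal wells for no effect and reference inhibitor wells for full effect; higher means more IMPase inhibition seen as more IP1 and lower FRET ratio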
Target sequence (P97697 whole entry, looked up): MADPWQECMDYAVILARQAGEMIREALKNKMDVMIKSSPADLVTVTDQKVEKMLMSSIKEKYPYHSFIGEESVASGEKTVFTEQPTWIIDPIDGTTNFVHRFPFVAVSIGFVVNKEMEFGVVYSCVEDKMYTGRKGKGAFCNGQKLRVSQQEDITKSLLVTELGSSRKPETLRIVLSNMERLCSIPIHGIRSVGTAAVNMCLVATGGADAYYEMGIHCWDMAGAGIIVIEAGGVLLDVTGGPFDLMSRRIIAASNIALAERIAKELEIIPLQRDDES
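Cellular IMPase inhibition is scored as a rise in cytosolic IP1, detected by competitive TR-FRET between d2-labelled IP1 and a europium anti-IP1 antibody. M1-expressing CHO cells were stimulated with carbachol for 30 min at 37C, with lithium (50 mM LiCl) present in the buffer.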
ALDH1A1 inh = inhibitors of human aldehyde dehydrogenase 1A1; AID 1030; P00352; Purified ALDH1A1, NADH fluorescence, propionaldehyde substrate; Potency, µM (highest dose often 75.3 µM), without a hit: at the top dose activity, negative = inhibition, actives largely listed as inhibitors; hit rate 7.3% among 220,000; active = well fitted inhibition curve with a large enough effect, not every such curve was filed as active; inconclusive = small, poorly fitted or top-dose-only effect, or another doubt; inactive = no such curve, though single readings can be large or run the other way;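 note: potency is the fitted concentration of half-maximal effect; plate controls were no enzyme wells and a reference inhibitor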
NPSR antag = neuropeptide S receptor (human) antagonism, cAMP | Potency, µM (doses to about 38.3 µM), inactives show at the top dose activity change, negative = inhibition, most hits filed as inhibitors | CHO-NPSR cells, cAMP TR-FRET, antagonist mode | hit rate 1% among 220,000; note: potency is the fitted concentration of half-maximal effect; nearly all actives have a fitted effect of over 50% in size
Target sequence (Q6W5P4 whole entry, looked up): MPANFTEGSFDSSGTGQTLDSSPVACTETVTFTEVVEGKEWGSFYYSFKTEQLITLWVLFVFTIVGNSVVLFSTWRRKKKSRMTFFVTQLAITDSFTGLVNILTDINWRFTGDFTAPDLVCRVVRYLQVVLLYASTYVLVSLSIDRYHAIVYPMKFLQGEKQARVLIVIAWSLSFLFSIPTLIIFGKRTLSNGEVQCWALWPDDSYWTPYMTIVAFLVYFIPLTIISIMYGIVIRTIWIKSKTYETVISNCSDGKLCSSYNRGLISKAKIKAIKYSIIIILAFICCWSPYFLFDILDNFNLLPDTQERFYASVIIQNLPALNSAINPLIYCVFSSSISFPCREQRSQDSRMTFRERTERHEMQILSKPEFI
12-hLO inh = inhibitors of human 12-lipoxygenase (ALOX12). P18054. purified 12-hLO, xylenol orange hydroperoxide absorbance. Potency, µM (top dose mostly 57.1 µM), inactives show at the top dose activity change, negative = inhibition, most hits filed as inhibitors. hit rate 0.12% among 150,000; note: potency is the fitted concentration of half-maximal effect; nearly all actives have a fitted effect of over 55% in size
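150 nM 12hLO, 25 mM Hepes pH 7.0 + 0.01% Triton X-100; cpd preinc 15 min RT; 40 uM arachidonic acid, 30 min RT; Fe-XO 30 min; A573/A405 ratio as read-out.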
The depositor's hits bear a star; ? = inconclusive; . = no result shown; [ ] = remark or other dose. Rows were chosen to be rich in hits. Some 8.9% of all compounds tested hit in one or more screens of this group. Unless noted, calls come from the whole dose curve; as a rule, active = well fitted curve in the direction sought with a large enough effect; inconclusive = small, poorly fitted or top-dose-only effect, or another doubt; inactive = no such curve, though single readings can be large; an effect the other way counts as inactive or inconclusive. Unless noted, % is set by controls: 0 for no effect and ±100 for the full control effect.

SMILES | IMPase Li cell | HPGD inh | IMPase cell inh | ALDH1A1 inh | NPSR antag | 12-hLO inh
O=C(c1ccco1)N1CCC[C@@]2(CCN(c3ncccn3)C2)C1 | 6% | -18% | . | ? | . | 2%
COc1ccc(OC)c2c(=S)c3ccccc3[nH]c12 | 34% | 5µM* | 31 | 1.6µM* | . | 25µM*
COc1ccc(CNC(=O)CN(C(=O)Cn2nnc(-c3ccccc3F)n2)c2ccc(C)cc2)cc1 | 12% | . | . | 8.9µM* | 20% | .
CCN(CC)c1ccc(N=Cc2ccc([N+](=O)[O-])o2)cc1 | 19% | -11% | . | ? | -50% | -13%
COC(=O)C1=C(C(=O)OC)[C@@H]2N(C)c3ccccc3[C@@]23C[C@@H](C(=O)OC)N(C(=O)COCc2ccccc2)C3=N1 | 5% | 1% | . | -3%[13.5 µM] | 12% | 3%[11.4 µM]
O=[N+]([O-])c1ccc(/C([O-])=C(/C(=S)NCc2ccco2)[n+]2ccccc2)cc1 | 28% | . | . | 7.9µM* | -7% | .
O=C(NC(NC(=S)Nc1c(Cl)cc(Cl)cc1Cl)C(Cl)(Cl)Cl)OCc1ccccc1 (configuration not stated) | 23% | -8% | 3 | 3.5µM* | ? | 2%
CC(=O)Nc1cccc(C(=O)N/N=C/c2ccccc2F)c1 | -7% | 35µM* | . | 4% | 6% | -6%
Cc1cc(Br)c(NC(=O)CCl)c(Br)c1 | -16% | -22% | . | -16% | 17% | 5%
COc1ccccc1-c1cc(C(=O)NCc2ccco2)no1 | -21%[38.3 µM] | 20µM* | -5 | -14% | -14%[46.1 µM] | -5%
Cc1ccc(CNC(=O)C2CCC(CNc3c(N4CCC(C)CC4)c(=O)c3=O)CC2)cc1 (configuration not stated) | . | . | . | . | 0% | .
CC(=O)N1N=C(c2ccccc2)CC1c1cn(Cc2ccccc2)c2ccccc12 (configuration not stated) | 7% | -13% | . | 28µM* | -36% | 3%
C/C(CC(C)(C)c1ccccc1)=N\NS(=O)(=O)c1ccccc1 | 17% | . | . | 13µM* | -10% | .
CC(=O)c1c(C)[nH]c(C(=O)CSc2nnc(-c3cccs3)n2Cc2ccccc2)c1C | -40%[38.3 µM] | ? | 11 | 13µM* | -11%[46.1 µM] | -3%
Cc1ccc(NC(=S)NNC(=O)c2ccc(N3CCOCC3)c([N+](=O)[O-])c2)cc1Cl | 1% | -11% | 1 | 7.9µM* | -7% | ?
COc1ccc(N/C(C)=C2/C(=O)C(=O)N(CCO)C2c2ccc([N+](=O)[O-])cc2)cc1 (configuration not stated) | 17%[38.3 µM] | -6% | 7 | 11µM* | -2%[46.1 µM] | 5%
CCCCCCCc1c(C#N)c(N)[nH]c(=S)c1C#N | . | . | . | . | -25% | .
COc1ccc(CCCC(=O)NC2CCCCC2)cc1 | 7%[38.3 µM] | ? | -5 | 7% | -11%[46.1 µM] | -2%
Cc1ccc(OCCCCNC(C)(C)C)c([N+](=O)[O-])c1 | 5% | -4% | 7 | 13µM* | 18%[46.1 µM] | -12%
CC(C)C(c1nnnn1Cc1ccc(F)cc1)N1CCN(c2ccc(O)cc2)CC1 (configuration not stated) | 13% | . | . | 4µM* | 34% | .
S=C(Nc1ccc2cn[nH]c2c1)Nc1ccc(Cl)cc1Cl | 2% | . | . | 13µM* | -12% | .
CCCC1CC(CSc2ncn[nH]2)OC1=O (configuration not stated) | -8% | -10% | . | 8% | -2% | -2%
CC1CC(=O)NN=C1c1ccc(N(C)C)c([N+](=O)[O-])c1 (configuration not stated) | 2% | -7% | 4 | ? | -12%[46.1 µM] | -4%
O=[N+]([O-])c1ccc(/C=N/N/C(=N/c2ccccn2)c2ccccn2)cc1 | 4%[38.3 µM] | 28µM* | 9 | ? | -7%[46.1 µM] | -5%
CCNc1nc(SC(C)C(=O)OC)nc(N2CCOCC2)n1 (configuration not stated) | 13%[38.3 µM] | -10% | 12 | 19µM* | -5%[46.1 µM] | -2%
SMILES | IMPase Li cell | HPGD inh | IMPase cell inh | ALDH1A1 inh | NPSR antag | 12-hLO inh
COc1ccc(Cn2nnnc2C(c2ccncc2)N2CCOCC2)cc1 (configuration not stated) | 21%[38.3 µM] | -1% | -3 | 28µM* | -7%[46.1 µM] | -2%
CCC(C)[C@H](NC(=O)[C@@H]1Cc2ccccc2CN1C(=O)OC(C)(C)C)C(=O)NCC1CCC(C(=O)O)CC1 (some centres not stated) | . | . | . | . | -3% | .
CC(C)Oc1cccc(C(=O)C2CCCN(Cc3cnn(C(C)C)c3)C2)c1 (configuration not stated) | 18% | . | . | 10µM* | -2% | .
COc1ccc(/C=C/C(=O)c2ccc3c(c2)OCO3)c(OC)c1 | 3% | -26% | . | ? | -9% | -17%
Cc1cccc(-n2c(=O)c(C#N)cc3c(=O)n4ccccc4nc32)c1 | -26%[38.3 µM] | ? | 2 | ? | 0%[46.1 µM] | 0%
CS(=O)c1nc(-c2ccc(Br)cc2)cc(-c2ccccc2)c1C#N (configuration not stated) | 28%[38.3 µM] | 7% | -3 | 13µM* | 13µM* | -15%
CCOC(=O)c1c(-c2ccco2)csc1NC(=O)CSc1nnc(N)s1 | -31%[38.3 µM] | -18% | -2 | ? | -3%[46.1 µM] | -8%
CCOC(=O)c1c(NC(=O)CN2CCCc3ccccc32)sc(C)c1C | 12% | -9% | 11 | ? | -48% | 3%
COC(=O)CSC1=C(C#N)C(c2ccc(Cl)cc2)C(C(=O)OC)C(=O)N1 (configuration not stated) | . | . | 11 | -8% | 3%[46.1 µM] | -9%
O=C(c1ccc2nc3ccc(Cl)cc3c(=O)n2c1)N1CCOCC1 | -20%[38.3 µM] | ? | 0 | ? | -7%[46.1 µM] | -30%
CCC/C=C(\CCC)C(NC(=O)c1cccs1)c1ccc(C(F)(F)F)cc1 (configuration not stated) | 6% | -9% | . | 2% | . | 0%
CCOc1ccccc1C(=O)NC(C(=O)NCc1ccccc1OC)C(C)C (configuration not stated) | 1% | . | . | 5% | -18% | .
Cc1ccc(S(=O)(=O)Oc2ccc(/C=N/N=C3/NC(=O)C(CC(=O)O)S3)cc2)cc1 (configuration not stated) | -2% | . | . | -13% | 3% | .
CCOC(=O)c1cc(CC)sc1/N=C/C1=C(O)CCCC1=O | 1% | -14% | . | -9% | 15% | 0%
Cc1ccc(CCNC(=O)C23CN(Cc4ccccc4)CC2C(c2cccc([N+](=O)[O-])c2)=NO3)cc1 (configuration not stated) | -2% | -18% | 11 | ? | ? | 3%
CCOC(=O)N1CCN(C(=O)COC(=O)c2ccc(O)cc2O)CC1 | 1% | . | . | 5% | 2% | .
CCN1CCN(c2c(C(=O)c3ccc(OC)cc3)cnc3ccccc23)CC1 | -3% | . | . | 2.8µM* | -24% | .
CC1(OC(=O)C2CCCC2)C(=O)C=C2C=C(c3ccsc3)N(CCCCO)C=C2C1=O (configuration not stated) | 5% | -7% | . | -3%[13.5 µM] | 1% | -2%[11.4 µM]
CCOCC(=O)Nc1cccc(-c2nc3cccnc3s2)c1C | 1% | . | . | -3% | 11% | .

Source: PubChem BioAssay (National Center for Advancing Translational Sciences (NCATS))
